Assay outcomes (PubChem BioAssay)
A selection: hits, their analogues and other compounds. The true share with any hit is near 8.7%.
JMJD2A Tudor – JMJD2A Tudor domain (human) inhibition; AlphaScreen JMJD2A-Tudor / H3K4me3 peptide binding; Potency, µM (series often up to 114 µM), hits mostly inhibitors; 4.4% of 390,000 active; AID 504339; also: nearly all actives have a fitted effect of over 50% in size
BAZ2B block – inhibitors of human BAZ2B bromodomain | Q9UIF8 | 4.4% of 360,000 active | AID 504333 | AlphaScreen BAZ2B-H3K14Ac peptide displacement | Potency, µM (titrated, usually from 114 µM), actives largely listed as inhibitors; also: nearly all actives have a fitted effect of over 60% in size
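AlphaScreen displacement: compounds (up to 110uM) incubated 30 min at room temperature with a preformed 50 nM BAZ2B/50 nM biotinylated H3K14Ac peptide complex in PBS pH 7.4 with Tween-20. Donor and acceptor beads at 10 ug/mL final added, 20 min light-protected before reading.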
ALOX12 inh – blocks human arachidonate 12S-lipoxygenase; P18054; purified 12hLO, xylenol orange hydroperoxide absorbance; Potency, µM (highest dose often 108 µM), actives largely listed as inhibitors; 1.1% of 580,000 active; AID 1671190
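Purified human 12hLO at 150 nM in 25 mM Hepes, 0.01% Triton X-100, pH 7.0, preincubated 15 min at room temperature with compound. Reaction started with 40 uM arachidonic acid, 30 min at room temperature. Hydroperoxide measured by Fe-xylenol orange, 573/405 nm absorbance ratio.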
G9a inh – G9a (human) methyltransferase inhibition. Q96KQ7. G9a H3K9 monomethylation, AlphaScreen, 2 h. Potency, µM (top dose mostly 102 µM), hits mostly inhibitors. 8.8% of 350,000 active. AID 504332; also: nearly all actives have a fitted effect of over 75% in size
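AlphaScreen read-out: biotin-H3K9 peptide (500 nM) methylation by 20 nM enzyme with 20 uM SAM, 2 h at room temperature after 15 min compound preincubation; anti-monomethyl H3K9 antibody plus donor/acceptor beads, 10 min dark.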
Sfp PPTase inh – Sfp phosphopantetheinyl transferase inhibition; Q9F4F7; Biochemical Sfp PPTase activity, qHTS; Potency, µM, most hits filed as inhibitors; 3.5% of 310,000 active; AID 1490;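 also: the enzyme is Sfp with the accession as filed and its product quenches rhodamine fluorescence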
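Sfp 15 nM + cpd, 15 min RT; start w/ rhodamine-CoA 5 uM, BHQ-2-YbbR 12.5 uM (final); 50 mM Hepes pH 7.6, 10 mM MgCl2, 0.01% NP-40, 0.01% BSA; read 525/598 nm at 0 and 30 min.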
HP1b binding inh – blocks HP1-beta chromodomain binding to methylated histone tails. 0.56% of 390,000 active. AlphaScreen HP1-beta / biotin-H3K9me3 peptide binding. Potency, µM (series often up to 114 µM), hits mostly inhibitors. AID 540317. P83916; also: nearly all actives have a fitted effect of over 70% in size
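Compound inhibition of the preformed complex between 50 nM HP1-beta and 50 nM biotinylated H3K9me3 peptide was read by AlphaScreen. Buffer was PBS pH 7.4 with 0.01% Tween-20. Incubations ran 30 min at room temperature, with 10 ug/mL donor/acceptor beads.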
A number is an active result; . = inactive; ? = inconclusive; / = no result given; [ ] = another dose, or the depositor's remark. Calls follow the shape of the dose curve; as a rule, active = well fitted curve in the direction sought with a large enough effect; inconclusive = small, poorly fitted or top-dose-only effect, or another doubt; inactive = no such curve, though single readings can be large; an effect the other way counts as inactive or inconclusive.

SMILES | JMJD2A Tudor | BAZ2B block | ALOX12 inh | G9a inh | Sfp PPTase inh | HP1b binding inh
CCOc1ccc(NS(=O)(=O)c2cc(-c3cnc(C4CC4)o3)ccc2C)cc1 | / | / | . | / | / | /
CC(=O)Oc1ccc(N(C(C)=O)S(=O)(=O)c2ccccc2)c2ccccc12 | / | / | . | / | / | /
O=C(NCCCSc1ccccc1)c1cc(Cl)ccc1O | . | 50.1µM | ? | 35.5µM | . | .
CCCCCNC(=O)C(c1cccc2ccccc12)n1c(=O)c(-c2ccccc2)nc2ccccc21 (stereo not drawn) | / | / | . | / | / | /
Cc1cccn2c(=O)c3cc(C(N)=S)c(=N)n(CCCN4CCOCC4)c3nc12 | . | . | . | 45µM | . | .
FC(F)(F)c1cccc(N2CCN(Cc3ccoc3)CC2)c1 | 3.5µM | 50µM | ? | ? | ? | ?
Cc1cc2ccccc2n1CCNC(=O)c1ccccc1 | ? | ? | . | ? | 50.1µM | .
CC(C)(C)c1ccc(/C=N/NC(=S)NC2CCCCC2)cc1 | ? | . | 28.2µM | . | . | .
Cn1nnnc1Sc1ccc(S(=O)(=O)N2CCCCC2)cn1 | / | / | . | / | / | /
CS(=O)(=O)c1ccc(OCC2(CNC(=O)N3CCOCC3)C[C@@H](O)[C@@H](O)C2)cc1 (stereo partly drawn) | / | / | . | / | / | /
CC(=O)c1cccc(NC(=O)C(C)Sc2nc3ccc(Cl)cc3c(=O)n2CC(C)C)c1 (stereo not drawn) | / | / | . | / | / | /
Cc1cc(C(=O)OCC(=O)N2CC(=O)Nc3ccccc32)c(C)n1-c1ccc(F)cc1 | ? | ? | . | . | . | .
O=C(O)c1cccc(Sc2cc(Cl)ccc2C(=O)O)c1 | 89.1µM | 56.2µM | ? | .[0.501 µM] | / | .
Cc1ccc2c(C(=O)O)cc(C)nc2c1 | / | / | . | / | / | /
COc1cccc(NC(=O)CN2CCN(CC(=O)Nc3ccc(F)cc3)CC2)c1 | . | . | . | 35.5µM | . | .
Cc1ccc(S(=O)(=O)N2CCOCC2)cc1NC(=O)CNCc1ccccn1 | .[11.4 µM] | 32µM | . | .[12.7 µM] | . | .
N=c1nc(N)c(N)c(N)n1O | / | / | . | / | / | /
CN(CCc1ccccn1)[C@H]1[C@@H]2OC[C@@H](O2)[C@@H](NC(=O)Nc2cccc(C#N)c2)[C@@H]1O | / | / | . | / | / | /
COc1ccc(-c2nc3ccccn3c2Cl)cc1 | . | . | ? | . | . | .
Nc1c(C(=O)NCc2ccco2)c2nc3ccccc3nc2n1CCc1ccccc1F | . | . | ? | ? | 56µM | .
Cc1ccc(/C([O-])=C(/C(=S)NCc2ccccc2)[n+]2ccccc2)cc1[N+](=O)[O-] | . | ? | ? | 20µM | . | .
CNC(=O)[C@@H]1CN(C(=O)Cc2c(F)cccc2Cl)C[C@H]1COC | / | / | . | / | / | /
O=C(/C=C/c1ccco1)NCC(=O)N/N=C/c1ccc([N+](=O)[O-])cc1 | 14µM | ? | . | ? | ? | ?
COCCNS(=O)(=O)c1ccc2c(c1)n(C)c(=O)n2C | . | . | . | 4.5µM | . | .
Cc1ccc(CN(C(=O)COc2ccc(Br)cc2)c2ccccn2)o1 | . | . | . | . | / | .
SMILES | JMJD2A Tudor | BAZ2B block | ALOX12 inh | G9a inh | Sfp PPTase inh | HP1b binding inh
CCOc1ccc(CNC(=O)CN2C(=O)C(c3ccccc3)Oc3cccnc32)cc1 (stereo not drawn) | . | 71µM | . | . | . | .
CCC(C)(C)n1nnnc1C(c1ccc(OC)c(OC)c1)N1CCN(c2ccc(OC)cc2)CC1 (stereo not drawn) | 28.2µM | 50.1µM | ? | 11.2µM | . | .
C/C(=N\Nc1ccc(F)cc1F)c1ccc(N2CCOCC2)cc1 | ? | . | ? | 7.9µM | . | .
COc1cc(CNCc2ccco2)cc(OC)c1O | . | . | . | 71µM | . | .
O=C(Nc1ccc2c(c1)OCO2)N1CCCc2ccccc21 | . | . | ? | 56.2µM | . | .
Cc1csc(NC(=O)[C@@H]2C[C@@H](c3cccc(C(F)(F)F)c3)N(Cc3cnn(C)c3)C2)n1 | / | / | . | / | / | /
CN(C)CCCN1C(=O)C(=O)/C(=C(/O)c2ccc3c(c2)OCCO3)C1c1ccco1 (stereo not drawn) | / | . | / | . | . | /
CCOC(=O)c1cc(-c2ccc(OC(F)F)cc2)nc2c1c(=O)[nH]c(=O)n2C | . | . | . | . | . | .
O=S(=O)(/N=c1\ssc(-c2ccccc2)c1Cl)c1ccccc1 | / | / | . | / | / | /
CSc1nnc([C@@H]2CCCN2C(=O)OC(C)(C)C)o1 | . | . | . | . | . | .
Cc1oc(-c2ccccc2)nc1C(=O)NC1CCCCC1 | / | / | . | / | / | /
O=C1CC(c2ccccc2)N(C(=O)c2cccs2)CCCCCCN1 (stereo not drawn) | / | / | . | / | / | /
CCOC(=O)c1cnc2c(OC)cccc2c1Nc1ccc(N(C)C)cc1 | / | / | . | / | / | /
Cc1cccc(Oc2c(C(F)(F)F)oc3cc(OC(=O)c4cncc(Br)c4)ccc3c2=O)c1 | / | / | 8.9µM | / | / | /
CS(=O)(=O)N1N=C(c2ccco2)CC1c1ccco1 (stereo not drawn) | . | 50µM | ? | 71µM | . | .
CC(C)(C)OC(=O)NCCCCCNC(=O)c1nc[nH]c1C(=O)N1CCc2ccccc2C1 | ? | / | . | / | / | .
COc1ccc(C2CC(=O)Oc3ccc(O)cc32)cc1 (stereo not drawn) | / | / | / | 35µM | ? | /
CCOCc1nnc(NC(=O)c2cc(Cl)ccc2OC)s1 | . | . | ? | 6.31µM | 35.5µM | .
Cc1ccc(C(=O)NCCSc2c(C)[nH]c3ccccc23)cc1[N+](=O)[O-] | ? | ? | ? | 50µM | . | .
Cc1ccc(-c2cn(C[C@H]3CC[C@@H]([C@@H]4CC[C@H](Cn5cc(-c6ccc(C)cc6)nn5)O4)O3)nn2)cc1 | . | . | . | / | . | .
Cc1[nH]c2ccccc2c1-c1csc(NC(=O)C2CCOCC2)n1 | / | / | . | / | / | /
COc1ccc(-c2noc([C@@H]3CCCN3C(=O)c3cccc(C)c3)n2)cc1 | / | / | . | / | / | /
CCc1cccc2c(C(=O)Cn3nnc(-c4ccccc4)n3)c[nH]c12 | / | / | . | / | / | /
O=C(CC1CCOCC1)Nc1ccc(Cl)c(Cl)c1 | . | . | ? | 40µM | . | .
CCOc1ccc(NC(=O)Cn2cnc3c2c(=O)n(C)c(=O)n3C)cc1 | / | / | . | / | / | /
SMILES | JMJD2A Tudor | BAZ2B block | ALOX12 inh | G9a inh | Sfp PPTase inh | HP1b binding inh
O=c1cc(CO)oc(C(Nc2ccccn2)c2cccc(F)c2)c1O (stereo not drawn) | 20µM | . | . | 1.26µM | 10µM | ?
COc1ccc(CCNC(=O)CNCCc2ccc(F)cc2)cc1 | 22µM | 79µM | . | . | . | .
CCCCc1cc(=O)oc2c(C)c(OCC(=O)NCc3ccncc3)ccc12 | / | / | . | / | / | /
COc1ccc(C(=O)Nc2ccccc2C(=O)Nc2ccc(C(=O)O)cc2)cc1 | . | . | . | ? | . | .
Cc1onc(-c2ccccc2Cl)c1C(=O)NC(=S)Nc1ccccc1C(N)=O | . | . | ? | ? | 50.1µM | .
Cn1c(SCC(=O)c2ccccc2F)nnc1C1CC1 | . | ? | . | ? | 50.1µM | .
N#Cc1nc(-c2ccco2)oc1N1CCN(C(=O)c2ccc(F)cc2)CC1 | / | / | . | / | / | /
COc1ccc(C2C(C(C)=O)=C(O)C(=O)N2c2nccs2)c(OC)c1 (stereo not drawn) | . | ? | . | 40µM | . | .
O=C(COc1ccccc1-c1noc(-c2cccc(Cl)c2)n1)N1CCCCCC1 | / | / | . | / | / | /
CCCN1C(=O)/C(=C2\SC(N3CCCCC3)=NC2=O)c2ccccc21 | 40µM | 16µM | . | 22µM | ? | .
CCC1Oc2ccc(NC(=O)c3ccccc3OC)cc2CN(Cc2ccc(OC)cc2)C1=O (stereo not drawn) | / | / | . | / | / | /
Cc1sc2nc(C(C)C)oc(=O)c2c1C | . | . | . | .[12.7 µM] | . | .
CN(C)C[C@@H]1CN(Cc2ccncc2)C[C@H]1NC(=O)c1ccc(F)cc1 | / | / | . | / | / | /
